These compounds were tested against Hexose transporter 1 (Plasmodium falciparum) (UniProt O97467) (assay: ST_JUDE_LEISH: Cytotoxicity at 2uM final concentration against transgenic Leishmania Mexicana promastigotes LmPfHT that are glucose transport deficient and complemented with the Plasmodium falciparum hexose transporter. Activity is measured by DNA content using SYBR green in vitro).
Type: functional

**Q.** Cc1nc(C)c(-c2ccc(S(=O)(=O)c3ccc(Cl)cc3)cc2)c(O)c1Cl was tested. Which inhibition did it give?
**A.** 5.86%

**Q.** Which inhibition does the source give for CCCN(CC1CC1)c1ncc(-c2cccc(CNCCC3CCCN3C)c2)cn1 (stereo not given) here?
**A.** 26.8%

**Q.** Which inhibition does the source give for CCN1CCN(CCCNc2c3ccccc3nc3ccccc23)CC1 here?
**A.** 55.3%

**Q.** CCCCCC(=O)NCC(NCCCNc1cc(=O)c2ccccc2[nH]1)c1cc(Br)cc(Br)c1 (stereo not given) was tested. Which inhibition did it give?
**A.** 2.44%

**Q.** How did the inhibition turn out when CCCC1N=C(N)N=C(N)N1c1cccc([N+](=O)[O-])c1 (stereo not given) was run?
**A.** -0.09%

**Q.** With Cc1cccc2nc(-c3ccc(-c4ccc(NC(=O)c5cncn5C)cc4)s3)[nH]c12 as the compound, how does the inhibition read?
**A.** 9.8%

**Q.** Which inhibition does the source give for CNC(=O)COC(=O)c1c2c(nc3ccccc13)C(=Cc1ccc3c(c1)OCO3)CCC2 here?
**A.** -1.19%

**Q.** How did the inhibition turn out when COc1ccc2nccc([C@@H](O)CN3CCC(NCc4ccc5c(c4)NC(=O)CS5)CC3)c2c1 was run?
**A.** 4.15%

**Q.** For Cc1ccc2nc(-c3ccc(C(=O)NC4CCN(Cc5ccccc5)CC4)cc3)[nH]c2c1C, which inhibition is on record?
**A.** 7.69%

**Q.** For COc1cc2nc(N3CCC(CNC(=O)c4ccc(C(C)=O)cc4)CC3)nc(N)c2cc1OC, which inhibition is on record?
**A.** 2.18%

**Q.** Which inhibition does the source give for O=C(Nc1cc(Cl)cc(Cl)c1)Nc1ccccc1C(=O)NC1CCCCC1 here?
**A.** -1.94%

**Q.** O=C(OCc1ccccn1)c1nc2ccccc2[nH]1 was tested. Which inhibition did it give?
**A.** 2.57%

**Q.** With Cc1cccc(Cl)c1Nc1nnc(-c2cccc(C(=O)NC[C@@H]3CC[C@H]4C[C@@H]3C4(C)C)c2)o1 as the compound, how does the inhibition read?
**A.** 8.97%

**Q.** Which inhibition does the source give for C[C@H](NC(=O)C1CCCC1)C(=O)Nc1ccc(-c2ccc(-c3nc4cc(C(F)(F)F)ccc4[nH]3)cc2)cc1 here?
**A.** 0.76%

**Q.** With COc1ccc2nccc([C@@H](O)CN3CCC(NCc4nc5c(cc4F)SCC(=O)N5)C(F)C3)c2c1 (stereo not given in full) as the compound, how does the inhibition read?
**A.** 3.21%

Source: ChEMBL document CHEMBL3433997, “St. Jude Leishmania screening dataset” (2016)
